# PubChem BioAssay (EPA / NIEHS)
# Results filed as inconclusive are left out. Activity calls are given as the source filed them. Rule for the calls: active = hit-call score of the fitted dose curve at least 0.9, where 1 is the maximum; inconclusive = response in the unintended direction; inactive = score below 0.9.
# Assay: CCTE_Harrill_HTTr_CellCount_MCF7: CCTE's Cell Proliferation Assessment for the High-Throughput Transcriptomics (HTTr) Platform, Harrill Lab (AID 2284012);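 note: intended direction is loss of nuclei count meaning fewer cells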
# Text: This is a cell-based assay that evaluates cell viability and cell growth using high content imaging to count the number of Hoechst-labeled nuclei that are present in an assay well in 384-well format.This is a cell-based assay that evaluates cell viability and cell growth in MCF-7 cells. This was part of a full screening experiment. High content imaging is used to count the number of Hoechst-labeled nuclei that are present in an assay well in 384-well format.The assay component endpoint CCTE_Harrill_HTTr_CellCount_MCF7 was analyzed with bidirectional fitting relation to DMSO as the negative control and baseline of activity. Using a type of viability reporter, loss-of-signal activity can be used to understand changes in cell count. To generalize the intended target to other relatable targets, this assay endpoint is annotated to cell cycle, where the subfamily is cell count.
# Chemicals were tested in MCF7 cells in an eight point dilution series with a six hour exposure duration.
row,SMILES,outcome
1,O=C(Nc1ccccc1)Nc1cnns1,inactive
2,O=C(O)C(F)(F)C(F)(F)C(F)(F)C(F)(F)C(F)(F)C(F)(F)C(F)(F)F,inactive
3,COP(=S)(OC)Oc1ccc([N+](=O)[O-])cc1,inactive
4,CCCN(CCOc1c(Cl)cc(Cl)cc1Cl)C(=O)n1ccnc1,inactive
5,CNC(=O)CSP(=S)(OC)OC,inactive
6,O=S(=O)(O)C(F)(F)C(F)(F)C(F)(F)C(F)(F)C(F)(F)C(F)(F)C(F)(F)C(F)(F)F,inactive
7,CN1CSC(=S)N(C)C1,inactive
8,O=S1OCC2C(CO1)C1(Cl)C(Cl)=C(Cl)C2(Cl)C1(Cl)Cl (configuration not stated),inactive
9,Oc1cc(Cl)ccc1Oc1ccc(Cl)cc1Cl,inactive
10,COc1nn(CSP(=S)(OC)OC)c(=O)s1,inactive
11,CCC(C)(NC(=O)c1cc(Cl)c(C)c(Cl)c1)C(=O)CCl (configuration not stated),inactive
12,CNC(=O)Oc1cccc(N=CN(C)C)c1,inactive
13,O=C(O)COc1ccc(Cl)cc1Cl,inactive
14,O=[N+]([O-])/N=C1\NCCN1Cc1ccc(Cl)nc1,inactive
15,CCN(CC)C(=O)SCc1ccc(Cl)cc1,inactive
16,CCC(C)(C)C(=O)OC1=C(c2ccc(Cl)cc2Cl)C(=O)OC12CCCCC2,inactive
17,N#Cc1c(Cl)c(Cl)c(Cl)c(C#N)c1Cl,inactive
18,O=[N+]([O-])c1c(Cl)c(Cl)c(Cl)c(Cl)c1Cl,inactive
19,Oc1ccc(Cl)cc1Cc1ccccc1,inactive
20,CCOCN(C(=O)CCl)c1c(C)cccc1CC,inactive
21,ClC1C(Cl)C(Cl)C(Cl)C(Cl)C1Cl (configuration not stated),inactive
22,O=C(NC(=O)c1c(F)cccc1F)Nc1ccc(OC(F)(F)C(F)OC(F)(F)F)c(Cl)c1 (configuration not stated),inactive
23,O=C1c2ccccc2C(=O)N1SC(Cl)(Cl)Cl,inactive
24,CC[C@H](C)[C@H]1O[C@]2(C=C[C@@H]1C)C[C@@H]1C[C@@H](C/C=C(\C)[C@@H](O[C@H]3C[C@H](OC)[C@@H](O[C@H]4C[C@H](OC)[C@@H](O)[C@H](C)O4)[C@H](C)O3)[C@@H](C)/C=C/C=C3\CO[C@@H]4[C@H](O)C(C)=C[C@@H](C(=O)O1)[C@]34O)O2 (tested in a mixture with another compound),inactive
25,Cc1[nH]c(=O)n(C(C)(C)C)c(=O)c1Cl,inactive
26,CC(C)(C)C(O)/C(=C\c1ccc(Cl)cc1Cl)n1cncn1 (configuration not stated),inactive
27,CC1(C)C(C=C(Cl)Cl)C1C(=O)OC(C#N)c1ccc(F)c(Oc2ccccc2)c1 (configuration not stated),inactive
